Rows were chosen to be rich in hits. Some 2.3% of all compounds tested hit in one or more screens of this group.
M1 ag – activates human CHRM1 receptor. P11229. CHO-K1 hM1, Fluo-8 calcium fluorescence, agonist mode; 0% DMSO, 100% acetylcholine EC100. activation, % at 3 µM. hit rate 0.33% among 360,000;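 active = activation above the run's mean compound activation plus 3 SD, cut at about 16% in these data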;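 note: peak over basal fluorescence ratio within a 140 s kinetic read after compound addition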
Target sequence (P11229 whole entry, looked up): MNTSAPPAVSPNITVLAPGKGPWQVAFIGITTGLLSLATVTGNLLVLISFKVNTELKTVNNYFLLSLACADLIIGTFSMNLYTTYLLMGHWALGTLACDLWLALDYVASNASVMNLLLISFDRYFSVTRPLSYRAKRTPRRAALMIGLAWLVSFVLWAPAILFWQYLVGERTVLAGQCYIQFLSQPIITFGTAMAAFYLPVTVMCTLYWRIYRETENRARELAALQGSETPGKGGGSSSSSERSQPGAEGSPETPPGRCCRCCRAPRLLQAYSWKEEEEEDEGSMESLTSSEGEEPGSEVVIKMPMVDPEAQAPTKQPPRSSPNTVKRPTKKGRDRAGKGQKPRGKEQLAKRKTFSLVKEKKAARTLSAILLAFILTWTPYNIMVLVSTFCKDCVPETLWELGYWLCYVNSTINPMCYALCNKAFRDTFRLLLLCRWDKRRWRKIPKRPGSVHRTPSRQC
CHRM1 PAM – human CHRM1 positive allosteric modulation; P11229; CHO-K1 hM1, Fluo-8 calcium fluorescence, ACh EC20; 0% = ACh EC20, 100% = maximal ACh; activation, % at 3 µM; hit rate 0.088% among 360,000; AID 588819; in the data active = activation above about 19%, passing the limit was not always enough
M1 ag parental – counter-screen for M1 agonists: effect in parental CHO-K1 cells; Fluo-8 calcium fluorescence; scaled to maximal ATP response, vehicle zero; activation, % at 3 µM; hit rate 0.48% among 360,000; AID 602248; in the data active = activation above about 15%;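 note: untransfected CHO-K1 host cells lacking M1 receptor as counterscreen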
M1 antag – blocks human M1 muscarinic receptor; CHO-K1 hM1, Fluo-8 calcium fluorescence, ACh EC80 antagonist; inhibition, % at 3 µM; hit rate 1.3% among 360,000;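 active = percent inhibition above its own plate's cutoff, namely the mean of that plate's compound wells plus 3 SD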;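 note: peak over basal fluorescence ratio during 140 s after agonist addition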
M1 PAM parental – nonselective activator or artifact in parental CHO-K1 calcium assay. AID 602247. activation, % at 3 µM. hit rate 0.02% among 360,000. ATP EC20, Fluo-8 calcium fluorescence; 0% at ATP EC20, 100% at ATP max;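 active = activation above the run cutoff, the mean activation of all test compounds plus 3 SD, cut at about 40% in these data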;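 note: peak over basal fluorescence ratio in a 140 s read after ATP addition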
CHO-K1 Ca antag – M1 antagonist counterscreen hit in parental CHO-K1 cells. ATP-induced calcium, Fluo-8 fluorescence. inhibition, % at 3 µM. hit rate 0.6% among 360,000. AID 602250;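 active = inhibition above a per-plate cutoff, the plate's mean sample inhibition plus 3 SD, cut at about 24% in these data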
Numbers stand for hits; n = inactive; x = no result given.

SMILES	M1 ag	CHRM1 PAM	M1 ag parental	M1 antag	M1 PAM parental	CHO-K1 Ca antag
Cn1cnc(S(=O)(=O)N2CCN(C(c3ccc(F)cc3)c3ccc(F)cc3)CC2)c1	n	n	n	n	n	n
CCCN(CCC)C1=CC(=[N+]2CCCC2)CC(C)(C)C1	n	n	n	n	n	n
COc1cc(NC(=O)c2ccno2)cc(C(=O)Nc2cccc(C(F)(F)F)c2)c1	n	n	17.3	30.6	n	n
CC(C)(CC(=O)N1CCN(c2ccc(Cl)cc2)CC1)CC1=NS(=O)(=O)c2ccccc2N1	n	n	n	30.2	n	n
COc1ccccc1CNC(=O)CN1C(=O)NC2(CCCc3sccc32)C1=O (centres undefined)	n	n	n	n	n	n
Cc1ccc(-c2cnc(NCc3cc4c(cc3[N+](=O)[O-])OCO4)n2C)cc1C	n	n	17	n	n	n
CCOc1ccccc1C(=O)OC(C)C(=O)Nc1ccc(S(=O)(=O)N2CCCC2)cc1 (centres undefined)	n	n	n	28.6	n	25.3
O=C(c1ccncc1)N1N=C(C2CCCCC2)CC1(O)C(F)(F)F (centres undefined)	n	n	n	36.9	n	n
C/C(=N\N=C(N)N)c1ccc(C)c(C)c1	n	n	n	n	n	n
CSc1nccc(N/N=C/c2ccccc2)n1	n	n	n	n	n	n
CCc1ccc(N=C2NC(=O)/C(=C/c3cc(OC)c(O)c(OC)c3)S2)cc1	n	n	n	n	n	n
CC1CN(C(=O)COC(=O)c2cncc(Br)c2)CC(C)O1 (centres undefined)	n	n	n	n	n	n
O=C(Cc1ccccc1F)Nc1nc(-c2ccc(F)c(F)c2)cs1	n	n	n	n	n	n
COc1ccc2c(c1)CCc1cc(C(=O)N3CCN(c4ccc(N5CCOCC5)nn4)CC3)sc1-2	n	n	n	n	n	31
Cc1[nH]c(=S)[nH]c(=O)c1Cc1c(O)ccc2ccccc12	35	27	n	n	n	n
Cc1c(CC(=O)N[C@@H](C)C(=O)O)c(=O)oc2c(C)c3occ(-c4ccccc4)c3cc12	n	31.4	n	n	n	n
COCCN1CCc2[nH]c(=S)[nH]c(=O)c2C1	n	n	n	n	n	n
CC(=O)Oc1ccc(C(=O)Nc2cccc(-c3nnc(-c4ccco4)o3)c2)cc1	n	n	23.7	n	n	n
CN(CC(=O)Nc1ccc(F)c(F)c1F)C(=O)c1ccc2c(c1)S(=O)(=O)N=C1CCCCCN12	n	n	n	n	n	n
Cc1cccc(C)c1-c1ccc(CN2C(CC(C)C)C(=O)N(Cc3cn(CCO)nn3)CCS2(=O)=O)cc1 (centres undefined)	n	n	n	29	n	n
O=C(Nc1ccc(Cl)cc1)Nc1ccc(N2CCOCC2)cc1	n	n	n	n	n	n
CCN(C(=O)COC(=O)C(C)(C)Oc1ccc(Cl)cc1)c1c(N)n(Cc2ccccc2)c(=O)[nH]c1=O	n	n	n	n	n	n
COc1ccc(CCNC(=O)Cn2cnc3sc(C)c(-c4ccc(F)cc4)c3c2=O)cc1OC	18	n	n	n	n	n
CCOC(=O)c1ccc(NC(=O)N2CCN(c3cccc(OC)c3)CC2)cc1	n	n	n	44	n	n
COc1ccc(-n2nc(C(=O)NCC(=O)Nc3cccc(Cl)c3)c3ccccc3c2=O)cc1OC	n	n	n	n	n	n
SMILES	M1 ag	CHRM1 PAM	M1 ag parental	M1 antag	M1 PAM parental	CHO-K1 Ca antag
Nc1nc(SCC(=O)Nc2c(Br)cc([N+](=O)[O-])cc2Br)n[nH]1	n	n	n	n	n	29
Cc1ccc(S(=O)(=O)N2CCC(C(=O)OCCOc3ccccc3)CC2)cc1C	n	n	n	19	n	n
COc1ccc(S(=O)(=O)N(C)C)cc1NC(=O)CCCSc1ccccc1	n	n	n	n	n	n
COC(=O)c1ccc(NC(=O)COC(=O)COc2cccc3c2OC(C)(C)C3)cc1	n	n	n	n	n	n
Cc1onc(-c2ccccc2)c1C(=O)NC(=S)NNC(=O)c1ccc(O)cc1O	n	n	n	n	n	n
COc1ccc(NS(=O)(=O)c2cccc(C(=O)NCc3ccccc3CN3CCOCC3)c2)cc1	23	n	n	n	n	n
CC(=O)c1ccc(NC(=O)CNC2CCCCC2)cc1	n	n	20	n	n	n
CN1CCN(C2=CC3=CC(=C(C#N)C#N)CCC3CC2)CC1 (centres undefined)	896	n	522	103	n	85
O=C(NCc1cc(C(F)(F)F)ccc1Cl)c1cccc2c1C(=O)c1ccc(N3CCCCC3)cc1S2(=O)=O	n	n	n	n	n	n
NS(=O)(=O)c1ccc(CCNC(=O)CNC(=O)c2ccc(F)cc2)cc1	n	n	n	n	n	n
CCN(CC)CCNC(=O)c1ccc(NC(=O)c2ccc(S(=O)(=O)N(C)c3ccccc3OC)cc2)cc1	n	n	n	41	n	n
N=C1C(c2ccccc2)=C(O)CN1NC(=O)c1ccc(Cl)cc1	n	n	n	n	n	n
Cc1ccc(NC(=O)c2ncn(CCCNCCCc3ccccc3)n2)cc1C	17.7	n	n	n	n	n
CC(=O)c1ccccc1C(=O)N1CCCC(C(=O)c2ccc(C(F)(F)F)cc2)C1 (centres undefined)	n	n	n	n	n	n
CCNS(=O)(=O)c1ccc2c(c1)NCC2	n	n	n	n	n	n
CCOC(=O)c1sc(NC(=O)C2CCC2)cc1C	n	n	n	n	n	26
NC(=O)C1=C(c2ccccc2)c2ccccc2C1=O	n	n	n	n	n	27.5
COc1cccc(N2C(=O)CC(N3CCN(CCN=CC4=C(O)CC(C)(C)CC4=O)CC3)C2=O)c1 (centres undefined)	n	n	19	n	n	n
CN(Cc1cnn(-c2ccc(F)cc2)c1)C(=O)[C@H]1O[C@@H](n2ccc(=O)[nH]c2=O)[C@H](O)[C@@H]1O	n	n	n	n	n	n
COc1ccc(NC(=O)CCc2nnc3ccc(NCc4ccco4)nn23)cc1	n	25.5	n	n	n	n
COc1ccc(Sc2ccc(NC(=O)c3ccccc3Cl)cc2C#N)cc1	n	n	n	n	n	n
Cc1ccc(C)c(SCC(=O)Nc2ccc(C)c(S(=O)(=O)N3CCOCC3)c2)c1	n	n	n	n	n	n
COc1ccc(Nc2nnc(Cc3ccncc3)c3ccccc23)c(OC)c1	51	n	n	n	n	n
COc1ccc(S(=O)(=O)N2CCN(C(=O)c3cccnc3)CC2)cc1OC	n	n	n	n	n	n
CC1CCCC(C)N1C(=O)COC(=O)c1cc(F)c(F)cc1Cl (centres undefined)	n	n	n	28	n	n
COC(=O)c1cnc(NC(=O)C2(C)CCN2C(=O)C(C)C)s1 (centres undefined)	n	n	n	n	n	n
CC1(C(=O)NCc2ccccc2)CCC(=O)N1CCOc1ccccc1 (centres undefined)	n	n	n	n	n	27
Cc1cc(NC(=O)C(C)SCC(=O)N(C)CC(=O)Nc2ccc(F)cc2)no1 (centres undefined)	n	n	n	n	n	n

Compound activity (PubChem BioAssay)
